# Measurements: PubChem BioAssay AID624202 (National Center for Advancing Translational Sciences (NCATS), 2012)
# Hit rate of the full screen: of about 380,000 compounds, about 4,000 (1.1%) were called active. Inconclusive results (about 3%) are left out. This excerpt belongs to a sample that is enriched for actives. Unmarked numbers belong to inactive results. Calls come from the whole dose curve; as a rule, active = well fitted activation curve with a large enough effect; inconclusive = small, poorly fitted or top-dose-only effect; inactive = no such curve, though single readings can be large or run the other way.
# Assay: qHTS Assay to Identify Small Molecule Activators of BRCA1 Expression; note: nearly all actives have a fitted effect of over 80% in size
# Settings: MCF7-BRCA1-FFLuc reporter, luminescence, 48 h; series mostly up to 46.1 µM; activation: at the top concentration
# Excerpt: Functionally, BRCA1 has been implicated in a wide array of cellular activities, including DNA damage repair, cell-cycle checkpoint control, growth inhibition, apoptosis, transcriptional regulation, chromatin remodeling, protein ubiquitylation, and mammary stem cell self-renewal and differentiation. Reduction in BRCA1 levels is associated with an increase in tumor growth and resistance to anti-estrogenic agents, such as tamoxifen, while an increase in BRCA1 expression leads to cell growth arrest and apoptosis. […] The frequent loss of BRCA1 expression in invasive breast cancers in the absence of somatic mutation has been attributed to numerous mechanisms, including hypermethylation of the BRCA1 promoter, exaggerated ubiquitylation of BRCA1 protein, and improper intracellular localization. […] Basal-like breast cancers (BLBCs) are associated with an aggressive clinical course, resistance to chemotherapy, and typically lack expression of estrogen receptor (ER), progesterone receptor (PR), and epidermal growth factor receptor 2 (HER2). BLBCs account for 10-17% of all breast cancers, have few therapeutic options, and are considered the biggest unmet need in the treatment of breast cancer. Conversely, tumors which maintain expression of functional BRCA1 are almost uniformly luminal type cancers, and are accordingly associated with more indolent clinical courses, responsiveness to endocrine therapies, and improved survival.
# As such, it is possible that an increase in BRCA1 expression would enable cellular differentiation and restore tumor suppressor function, resulting in delayed tumor growth and less aggressive, more treatable breast cancers. The long term goal of this proposal is to develop a novel prevention or therapeutic agent for breast cancer patients. To accomplish this goal, the overall objective of this proposal is to access the resources provided by the NIH Molecular Libraries Roadmap Initiative and the Molecular Libraries Probe Production Centers Network (MLPCN) to discover and develop new chemical activator probes that will increase BRCA1 expression and function.
# NIH Molecular Libraries Probe Production Network [MLPCN]
# NIH Chemical Genomics Center [NCGC]
# PI Name: Lisa Harlan-Williams, University of Kansas Medical Center
# 5microl of MCF7-BRCA1-FFLuc cell suspension (400 cells/microl in phenol-red free MEM) are dispensed into Greiner white solid bottom 1536-well assay plates, yielding a final well density of 2000 cells/well. Plates are incubated for 2 hours at 37 degrees C in 5% humidified CO2 to allow cell attachment. Compounds are then transferred via Kalypsys pin tool equipped with 1536-pin array (10nl slotted pins, V&P Scientific, San Diego, CA). The plates are then incubated at 37 degrees C in 5% humidified CO2 for 48 hours. The NCGC in-house luciferase substrate reagent, Buglite, is then added (2.5microl) and plates incubated for 15 minutes, before being transferred to a ViewLux high-throughput CCD imager (PerkinElmer) wherein single end-point measurements of luminescence are acquired using a clear filter. The positive control compound, genistein, will be pinned into dedicated control columns on each plate, including a 16-point 1:3 titration in duplicate, as well as a 10microM maximum activation control, allowing for the normalization of screening activity. DMSO will be pinned into a separate column as a negative control.
# All screening operations will be performed on a fully integrated robotic system (Kalypsys, San Diego, CA) containing one RX-130 and two RX-90 anthropomorphic robotic arms (Staubli, Duncan, SC). Library plates will be screened starting from the lowest and proceeding to the highest concentration. Vehicle-only plates, with DMSO being pin-transferred to columns 5-48, will be inserted uniformly at the beginning and the end of each library in order to monitor and record any shifts in the background, which can be affected by reagent dispensers or loss in enzyme activity over time. […]
# Potency is the fitted concentration of half-maximal effect.
SMILES,activation [%],Potency
Cn1cc(S(=O)(=O)N2CCCCCC2)cc1C(=O)N1CCN(c2ccc(F)cc2)CC1,-2.6,
CC1(C)CC(=O)C=C(c2ccc(COC(=O)c3cc(F)cc(F)c3)cc2)C1=O,-11.8,
CN(C)/C=C/C(=O)c1cnc2sccn2c1=O,-21.1,
Cc1ccc(-c2noc(-c3ccccc3C(=O)NCC3CCCO3)n2)cc1 (stereo not drawn),10.2,
CC1=C(C(=O)OCC2CCCCC2)C(c2c(F)cccc2Cl)CC(=O)N1 (stereo not drawn),11.3,
c1csc(-c2nnc(COc3ncnc4sccc34)o2)c1,-5.83,
COC(=O)c1ccccc1NC(=O)Cn1c(=O)cc(C)c2c(C)nn(-c3cccc(Cl)c3C)c21,4.63,
CCS(=O)(=O)N1CCc2cc(C(=O)N3CCN(c4ccccc4OC)CC3)ccc21,-1.91,
COc1ccc(CCNC(=O)C(=O)Nc2ccc3nc4n(c(=O)c3c2)CCCCC4)cc1OC,42.2,
COc1cc(C(=O)Nc2ccc(OCc3cc(=O)n4cc(C)sc4n3)cc2)cc(OC)c1OC,5.16,
Cc1ccc(C(=O)OC(C)CN2CCOCC2)cc1 (stereo not drawn),34.5,
OCCNc1ncnc2oc(-c3ccco3)c(-c3ccco3)c12,-32.8,
O=C(Nc1c(-c2ccc(F)cc2)nc2ccccn12)c1cccc(F)c1,-21.3,
CC(C)(C)C1CCC(NC(=O)c2cnn3c2NC(=C2CC2)C=C3C(F)F)CC1 (stereo not drawn),-51.7,
Cc1ccc(Cc2c(-c3ccco3)nc3ccc(Cl)cn23)cc1,-32,
COc1cc(OC)cc(-c2nc3nc(C)c(CCC(=O)Nc4ccccc4)c(C)n3n2)c1,6.37,
CC(=O)Nc1cccc(-c2cc(NC(C)=O)c3ncc(-c4ccccc4)n3c2)c1,-10.9,
O=C(Nc1ccccc1C(F)(F)F)c1cc(-c2ccc(O)cc2)on1,,11.2 µM (active)
CNC(=O)c1nnc(Cc2ccc(Cl)cc2)o1,27.6,
c1ccc(CCN2CN=C(Nc3nc4ccccc4o3)NC2)cc1,,7.94 µM (active)
CCN(CCCNC(=O)c1cc2cc3cc(OC)ccc3nc2s1)c1ccccc1,8.15,
CCOc1cc(NC(=O)Nc2ccccc2)c(OCC)cc1NC(=O)CC,-19.8,
O=C(Nc1ccc(C(=O)NCc2ccccc2Cl)cc1)C1=CSCCO1,,11.2 µM (active)
COc1ccc(Cc2nc3ccc(C(=O)NCc4ccc(OC)cc4OC)cc3o2)cc1,-11.6,
Cc1cc(OC(C)C(=O)Nc2sc3c(c2C(N)=O)CCCC3)ccc1Cl (stereo not drawn),9.91,
O=c1c(-c2ccccc2)coc2cc(O)ccc12,,12.6 µM (active)
CCC(C(=O)Nc1cccc(Cl)c1C)n1nc(-c2ccc(C)cc2)ccc1=O (stereo not drawn),-24.6,

SMILES,activation [%],Potency
COc1ccc(-n2c(=O)c3c(c4cc(OC)ccc4n3C)n(Cc3cccc(C)c3)c2=O)cc1,-15.1,
OC(COc1ccc2ccccc2c1)CN1CCOCC1 (stereo not drawn),,11.2 µM (active)
COc1ccccc1CNC(=O)CCn1c(=O)c2ccccc2n(CC(=O)Nc2cccc(Cl)c2)c1=O,0,
O=C(CC(=O)c1cccnc1)c1ccccc1,-40.2,
COC(=O)c1c(NC(=O)CCCOc2ccccc2)sc2c1CCC(C)C2 (stereo not drawn),13.8,
CC(C)(C)c1ccc(OC2=CS(=O)(=O)c3ccccc32)cc1,,12.6 µM (active)
COc1cccc(/C(C)=N/Nc2ncc(Cl)cc2Cl)c1,,10 µM (active)
COc1ccc(Cn2c(C)c(C)c(C#N)c2NC(=O)Nc2ccc(F)cc2)cc1,0,
COc1ccc(-c2csc(Nc3cccc(C)n3)n2)cc1OC,,2.82 µM (active)
COc1cc(OC)c(C(=S)N2CCCC2)cc1OC,-5.45,
CCOc1ccc(NC(=O)Nc2ccc(N(C)C(C)=O)cc2)cc1,-10.8,
CCOc1ccc(C(O)Cc2nc3ccccc3n2C)cc1 (stereo not drawn),,12.6 µM (active)
CCn1c(=O)n(CC)c2cc(N3CCCC3)c(NC(=O)c3ccccc3Br)cc21,-43.1,
COc1cccc(CNC(=O)C(NS(=O)(=O)c2ccc3nc(C)sc3c2)C(C)C)c1 (stereo not drawn),11.8,
CCSc1ccccc1C(=O)Nc1ccc2c(c1)OCO2,,11.2 µM (active)
CC(=O)c1ccc(NC(=O)C2CCN(S(=O)(=O)c3c(C)noc3/C=C/c3ccc(C)cc3)CC2)cc1,13.2,
COC(=O)c1ccccc1NS(=O)(=O)c1ccc2c(c1)CCCN2C(C)=O,3.64,
CCC(=O)c1c[nH]c(C(=O)NCC2CCCO2)c1 (stereo not drawn),-7.15,
Cc1sc2ncn(CC(=O)N3CCN(c4ccc(F)cc4)CC3)c(=O)c2c1S(=O)(=O)N1CCN(c2ncccn2)CC1,-7.16,
O=C(NCc1ccco1)c1sc2cccc(F)c2c1Cl,60.2,
CCc1ccccc1NC(=O)Cc1ccc(NC(=O)N2CCCCc3ccccc32)cc1,0,
CCS(=O)(=O)Nc1cccc(-c2cc(-c3ccccc3)c3cc(C)ccc3n2)c1,-71.4,
Cn1cc([N+](=O)[O-])c(C(=O)Nc2ccc3c(c2)OCCO3)n1,78.5,
COc1cncc(-c2cnc3sc(NCCc4ccccn4)nn23)c1,-32.3,
COc1cccc(C(=O)Nc2ccc3nc4n(c(=O)c3c2)CCCCC4)c1,,4.47 µM (active)
CN(Cc1ccccc1)c1ncnc2onc(-c3ccc(F)cc3)c12,-18.2,
